IMPase Li cell = membrane-permeable IMPase blocker, potentiated with lithium | CHO-M1 cells, IP1 TR-FRET (IP-One), carbachol + lithium | Potency, µM (top dose mostly 59.4 µM), inactives show at the top dose activity, negative = IMPase inhibition, actives largely listed as inhibitors | 210,000 compounds, 0.35% hits | AID 1457;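 further: IP1 builds up when IMPase is blocked and the TR-FRET signal falls; potency means the concentration at half of the fitted maximal effect; plate controls were basal vehicle for no effect and high inhibitor control for full effect; nearly all actives have a fitted effect of over 50% in size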
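Steps: plate 2000 CHO-M1 cells per well and culture 16–30 h; add compound and lithium; incubate 30 min, 37C; add d2-IP1 tracer and Eu cryptate anti-IP1 antibody in lysis buffer; read after 10 min at room temperature.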
PNC assembly inh = inhibitors of perinucleolar compartment assembly | 140,000 compounds, 3.1% hits | PC3M PTB-GFP, PNC prevalence imaging, 16 h; active compounds read low | AID 2417 | activity change (PNC), negative = inhibition, % at 10 µM;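 active means readout at or below -70, meaning at least 70% loss of cells showing the perinucleolar compartment, a nuclear body marking cancer cells; inconclusive means readout between -30 and a set limit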;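 further: plate controls were DMSO wells for no effect and camptothecin positive control wells for full effect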
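Read-out is percentage of cells bearing a perinucleolar compartment, from automated 20x imaging of fixed, Hoechst-stained PC3M PTB-GFP cells. Cells were seeded 4 h, then exposed 16 h to compound (23 nl of library stock) in duplicate plates.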
IMPase inh = IMPase inhibition in cells | P97697 | CHO-M1 cells, IP1 accumulation, HTRF TR-FRET ratio | inhibition (IP1 accumulation), % at 46.1 µM | 120,000 tested, under 10 active | AID 901; active means well fitted curve in the direction sought with a large enough effect in the signal ratio, not every such curve was filed as active; inconclusive means small, poorly fitted or top-dose-only effect, or a change in a side signal; inactive means no such curve, though single readings can be large or run the other way; the % refers to the signal ratio;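 further: cells stimulated with carbachol in lithium chloride buffer; plate controls were DMSO basal wells for no effect and reference inhibitor wells for full effect; higher means more IMPase inhibition seen as more IP1 and lower FRET ratio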
Target sequence (P97697 whole entry, looked up): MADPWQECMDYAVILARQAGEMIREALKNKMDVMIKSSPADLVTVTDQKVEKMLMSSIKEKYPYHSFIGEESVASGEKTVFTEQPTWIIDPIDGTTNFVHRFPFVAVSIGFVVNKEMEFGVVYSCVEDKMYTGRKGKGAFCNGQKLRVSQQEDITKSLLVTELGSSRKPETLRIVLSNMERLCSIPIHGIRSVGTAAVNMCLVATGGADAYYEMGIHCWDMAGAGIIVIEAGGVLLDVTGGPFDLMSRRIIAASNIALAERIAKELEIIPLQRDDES
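Carbachol-driven Gq signalling in CHO-M1 cells (2000/well) generates IP1. Compounds that block IMPase raise IP1 and so reduce the FRET signal from Eu-anti-IP1 and d2-IP1 after a 10 min room-temperature lysis.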
HTT ATP protect = cytoprotection in Huntington HTT-Q103 PC12 cell model. PC12 HTT-Q103 induced, cytoprotection, ATP luminescence, 40 h. Potency, µM (series often up to 56.4 µM), for inactives: cytoprotection (ATP increase), hits mostly activators. 230,000 compounds, 0.14% hits; further: potency means the concentration at half of the fitted maximal effect; % of control where 0% means no effect; nearly all actives have a fitted effect of over 45% in size
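Rat PC12, Q103 Htt exon1-GFP fusion, ecdysone promoter; tebufenozide inducer 100 nM final; compound titration; qHTS, 1500 cells/well; ATPlite luminescent read.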
NPSR antagonist = neuropeptide S receptor (human) antagonism, cAMP; Q6W5P4; CHO-NPSR cells, cAMP TR-FRET, antagonist mode; Potency, µM (titrated, usually from 38.3 µM), for the others: top-dose activity change, negative = inhibition, hits mostly inhibitors; 220,000 compounds, 1% hits; AID 1461; further: potency means the concentration at half of the fitted maximal effect; on the % scale 0 is the no-effect control and ±100 the full control effect; nearly all actives have a fitted effect of over 50% in size
Target sequence (Q6W5P4 whole entry, looked up): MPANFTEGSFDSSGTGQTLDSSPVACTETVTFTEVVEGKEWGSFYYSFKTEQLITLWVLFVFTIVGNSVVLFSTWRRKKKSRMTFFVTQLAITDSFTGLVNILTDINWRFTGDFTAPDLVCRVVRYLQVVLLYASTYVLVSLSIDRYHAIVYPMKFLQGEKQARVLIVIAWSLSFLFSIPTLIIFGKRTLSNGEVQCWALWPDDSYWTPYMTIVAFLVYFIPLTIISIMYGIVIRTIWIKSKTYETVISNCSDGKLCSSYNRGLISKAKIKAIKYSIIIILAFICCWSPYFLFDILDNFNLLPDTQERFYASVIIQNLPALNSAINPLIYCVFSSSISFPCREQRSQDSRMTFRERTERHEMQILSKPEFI
HTT aggregate = mutant huntingtin aggregation inhibition; PC12 HttQ103-GFP aggregates, Acumen cytometry, 40 h; Potency, µM (series often up to 46.1 µM), inactives show at the top dose activity change, negative = inhibition, most hits filed as inhibitors; 220,000 compounds, 1.1% hits; further: potency means the concentration at half of the fitted maximal effect; on the % scale 0 is the no-effect control and ±100 the full control effect; nearly all actives have a fitted effect of over 60% in size
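PC12/HTTQ103-GFP, ecdysone-inducible; teb 100 nM; cpd qHTS titration; GFP aggregates read on laser cytometer, Ex 488/Em 500-530 nm.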
The depositor's hits bear a star; ? = inconclusive; / = not tested or not shown; [ ] = dose if it differs, or a comment. A selection: hits, their analogues and other compounds. The true share with any hit is near 3.4%. Unless noted, the call rests on the fitted dose curve; in most records, active means well fitted curve in the direction sought with a large enough effect; inconclusive means small, poorly fitted or top-dose-only effect, or another doubt; inactive means no such curve, though single readings can be large; an effect the other way counts as inactive or inconclusive.

SMILES	IMPase Li cell	PNC assembly inh	IMPase inh	HTT ATP protect	NPSR antagonist	HTT aggregate
CC1CC(C)CN(S(=O)(=O)c2ccc(NC(=O)C3COc4ccccc4O3)cc2)C1 (stereo not drawn)	25.0%	-121.7*	-2.6	15.4%	-15.0%[46.1 µM]	-3.3%
CCOC(=O)C1CCN(C(=O)Nc2cc(Cl)cc(Cl)c2)CC1	/	/	/	-7.3%[10 µM]	-57.5%	-14.8%[9.22 µM]
O=C(COc1ccc(Br)cc1CNCCc1ccccc1)NCc1ccccc1	21.7%	/	/	-231.4%	-54.7%	12.6µM*
O=C1c2ccccc2C(=O)N1Cc1nn2c(-c3ccc(Cl)cc3)nnc2s1	11.2µM*	?	?	-21.5%[0.074 µM]	-20.9%[46.1 µM]	4.8%
CCN=c1scc(-c2ccc3c(c2)NC(=O)CO3)n1N=C1CCCC1	8.5%[38.3 µM]	-10.2	6.9	-42.7%	-16.9%[46.1 µM]	11.2µM*
CCCOc1ccccc1/C=C(\C#N)C(=O)Nc1cccnc1	/	/	/	-11.5%[10 µM]	-2.5%	11.0%[9.22 µM]
CC1CCN(c2nncc3ccccc23)CC1	-6.6%[38.3 µM]	-93.3*	?	-24.8%[10 µM]	4.1%[46.1 µM]	-3.0%
N#Cc1c(-c2ccc3c(c2)OCO3)csc1N	19.1%[38.3 µM]	-102.6*	0.8	-5.7%	-9.1%[46.1 µM]	?
Cc1ccc(CN2CCN(Cc3cn[nH]c3-c3cccc(F)c3)CC2CCO)o1 (stereo not drawn)	15.1%	/	/	-77.8%	-13.1%	?
Cc1cc(C)c(C(=O)Nc2ccc(Br)c(C(F)(F)F)c2)c(C)c1	16.1%	?	/	/	-45.1%	20µM*
Brc1ccc(C2=Nn3c(Cn4nnc5ccccc54)nnc3SC2)cc1	/	/	/	0.4%[10 µM]	24.8%	-18.9%[9.22 µM]
CCOC(=O)c1ccc(-n2c(C)nc3c(cnn3-c3ccccc3Cl)c2=O)cc1	5.5%[38.3 µM]	-113.4*	2.0	25.3%[10 µM]	-27.6%[46.1 µM]	-14.6%
O=C1N(Cc2cccnc2)C[C@@H]2C[C@@H](c3cccc(Oc4ccccc4)c3)N3CCC[C@@]123	/	/	/	-1.2%[10 µM]	-12.8%	0.0%[9.22 µM]
COc1cc(/C=N/NC(=O)c2ccc(COc3cc(C)ccc3C(C)C)cc2)cc(OC)c1O	15.7%	-0.6	/	10.5%[0.074 µM]	-37.6%	8.5%
Cc1cc(N2CCN(C3CCCC3)CC2)n2nc(C)c(-c3ccccc3)c2n1	/	/	/	-18.0%[0.074 µM]	/	/
Cc1ccc(S(=O)(=O)N2CCN(c3ccnc4cc(Cl)ccc34)CC2)cc1	15.1%	/	/	-99.2%	?	15.8µM*
COCC(=O)NCc1ccc2c(c1)cc(C)n2C	17.7%	-113.4*	/	/	0.4%	11.3%
CCOC(=O)N1CCC(NC(=O)CCN2C(=O)COc3ccccc32)CC1	21.1%[38.3 µM]	-80.3*	4.1	13.1%[10 µM]	-11.0%[46.1 µM]	-4.0%
CCOC(=O)C1=NN(C(=O)c2ccccc2)C(O)(c2ccc(C)cc2)C1 (stereo not drawn)	-5.0%	-95.0*	/	/	7.6%	17.0%
CC12CCC3c4ccc(OCc5ccccc5)cc4CCC3C1CC(O)C2O (stereo not drawn)	19.3%	/	/	-83.3%	/	/
COc1ccc(N(C(=O)c2ccccc2C)S(=O)(=O)c2cccs2)cc1	7.4%	-96.7*	/	-8.8%[0.074 µM]	-10.0%	13.3%
CCNc1nc(NC(C)C)nc(N(C#N)CCOc2ccccc2)n1	39.0%[38.3 µM]	7.9	-5.8	-8.1%	?	22.4µM*
CS(=O)(=O)N1CCC2(CCN(C(=O)Nc3cccc(F)c3)CC2)CC1	-0.2%	/	/	14.5%	/	/
COc1ccc(C2=NN(C(=O)c3cccs3)C(O)(C(F)(F)F)C2)cc1 (stereo not drawn)	7.4%	/	/	-55.7%	-19.6%	-18.4%
CCOC(=O)C1CCCN(C(=O)c2cc3nc(-c4cccc(OC)c4)cc(C(F)(F)F)n3n2)C1 (stereo not drawn)	19.6%[38.3 µM]	-80.2*	3.7	-11.4%	-28.4%[46.1 µM]	11.5%
SMILES	IMPase Li cell	PNC assembly inh	IMPase inh	HTT ATP protect	NPSR antagonist	HTT aggregate
O=C(CCCCCN1C(=O)c2ccccc2C1=O)Nc1ccc(F)cc1	14.7%	-100.0*	4.4	17.0%[10 µM]	-5.2%[46.1 µM]	2.7%
Cc1ccc(S(=O)(=O)N/N=C\c2ccc([N+](=O)[O-])o2)cc1	2.3%	-112.1*	0.1	-8.6%[10 µM]	9.2%[46.1 µM]	?
O=C(c1ccc(S(=O)(=O)Cc2cc(F)ccc2F)c([N+](=O)[O-])c1)N1CCCC1	-11.9%	/	/	-80.7%	2.5%	15.8µM*
COc1ccc(NC(=O)Cn2c(C(C)C)nc(C)cc2=O)cc1Cl	23.9%	/	/	-20.9%	-6.6%	9.0%
C=CCOC(=O)C1=C(C)NC(SCC(=O)Nc2nccs2)=C(C#N)C1c1cccs1 (stereo not drawn)	0.2%[38.3 µM]	?	7.1	-32.0%	-24.3%[46.1 µM]	12.6µM*
CCCOc1ccc(/C(O)=C2/C(=O)C(=O)N(CCCOC)C2c2ccncc2)cc1 (stereo not drawn)	-24.2%[38.3 µM]	?	-7.5	-1.6%[0.074 µM]	19.6%[46.1 µM]	16.2%
COCCn1c(=O)c(-c2cn(C)c3ccccc23)nc2cnc(Oc3ccccc3)nc21	5.0%	/	/	?	/	/
Cn1cc(-c2nc3cnc(Oc4ccccc4)nc3n(C)c2=O)c2ccccc21	7.08µM*	/	/	-51.1%	/	/
O=C(c1cccs1)N1CCN(C(=O)C2CCCO2)CC1 (stereo not drawn)	1.2%	-0.8	10.3	29.7%[10 µM]	?	0.4%
CCCCC(=O)NCCc1c(Cc2ccccc2)[nH]c2ccccc12	14.1%	/	7.7	-94.7%	/	/
Cc1cc(C)n(-c2ccc(N3CCOCC3)nn2)n1	6.5%[38.3 µM]	0.3	-5.0	-6.0%[1.9 µM]	16.8%[46.1 µM]	?
O=C(NC1CC1)c1ccc(CSCc2cccc(F)c2)o1	0.5%[38.3 µM]	-105.7*	-6.2	-17.1%	1.7%[46.1 µM]	-4.2%
Nc1cc(Cl)ccc1C(=O)OCC(=O)N1CCOCC1	/	/	/	-9.0%[10 µM]	-19.1%	-23.5%[9.22 µM]
Nc1nc(SCc2ccc(Cl)cc2Cl)nc2nc3c(cc12)CCCC3	3.6%	-82.6*	/	/	-46.3%	-19.2%
CCOC(=O)c1[nH]c2ccc(OCC)cc2c1CCCN1C(=O)c2ccccc2C1=O	15.5%	-11.3	/	/	-22.4%	9.2%
CC[n+]1c(/C=C2\Sc3ccccc3N2C)ccc2cccc(C)c21	?	/	/	-87.7%[10 µM]	10µM*	1µM*
O=c1c2c(nc3c(-c4cccc5ccccc45)c[nH]n13)CCC2	9.1%[38.3 µM]	33.3	-23.4	-11.8%	-5.2%[46.1 µM]	?
